Records with an inconclusive call do not appear. The source made the active and inactive calls. Calls follow the shape of the full dose curve.
experiment: VSVG counterscreen qHTS to identify inhibitors of SARS-CoV-2 cell entry (AID 1645847); settings: VSV-G pseudotyped particle entry, luciferase; series mostly up to 57.2 µM; also: nearly all actives have a fitted effect of over 65% in size
Source text: Assay Provider: Wei Zheng, Ph.D.
National Center for Advancing Translational Sciences, National Institute of Health, Rockville, MD.
SARS-CoV-2 spike protein, within the viral envelope, mediates viral attachment and infection of host cells. The SARS-CoV-2 spike protein specifically binds to the host receptor ACE2 (Angiotensin-converting enzyme 2). This interaction promotes endocytosis of the viral particle, additional events lead to viral-host cell membrane fusion and release of the viral contents, allowing viral replication.
While SARS-CoV-2 requires BSL-3 facilities for live virus work, pseudotyped partices (PP) that incorporate SARS-CoV-2 spike proteins without replication elements could facilitate studies on viral entry mechanisms in a BSL-2 setting. This PP cell entry assay could also enable screening of small molecule compound libraries in BSL-2 setting to identify inhibitors of SARS-CoV-2 cell entry.
SEQUENCE No. (e.g., 1, 2, 3, etc.); […] (e.g., Cells, Incubation, Reagent, etc.); VALUE and DESCRIPTION.
1. Cells. Seed 1500 HEK293-ACE2 cells (Expi293F with stable expression of human ACE2) in 2 microL/well media (DMEM, 10% FBS, 1x L-glutamine, 1x Pen/Strep, 1 ug/ml puromycin) in white 1536-well assay plates (Greiner #782073).
2. Incubation. Incubate at 37 degrees C with 5% CO2 overnight (~16 h).
3. Compound. Dispense 23 nL/well compounds in DMSO via pin transfer.
4. Incubation. Incubate for 1 h at 37C 5% CO2.
5. Reagent. Dispense 2 microL/well of vesicular stomatitis virus G glycoprotein (VSV-G) pseudotyped particles (PP). [a] PPs are produced with murine leukemia virus pseudo-typing.
6. Centrifugation. […]
7. Incubation. Incubate at for 48 h at 37C 5% CO2
8. Centrifugation. Remove supernatant with gentle centrifugation using a Blue Washer (BlueCat Bio).
9. Reagent. Dispense 4 microL/well of Bright-Glo Luciferase detection reagent (Promega #E2620).
10. Incubation. Incubate for 5 min at room temperature.
11. Detection. Read luminescence signal (ViewLux plate reader, PerkinElmer). Data was normalized with wells containing VSV-G PP as 100%, and wells containing bald PP (no fusion protein) as 0%.
Potency is read from the fitted curve at half-maximal effect.

SMILES	Potency
O=C(CCCN1CCN(c2ccc(F)cc2)CC1)NC1c2ccccc2CSc2ccccc21 (configuration not stated)	1.71 µM (active)
CCCCC(CC)COC(=O)C(C#N)=C(c1ccccc1)c1ccccc1 (configuration not stated)	21.5 µM (active)
CCCCCCCCCCCCCCCCC(C(=O)O)C(O)(CC(=O)O)C(=O)O (configuration not stated)	inactive
CCCSS/C(CCO)=C(\C)N(C=O)Cc1cnc(C)nc1N	inactive
CCOC(=O)C(C)(C)Oc1ccc(Cl)cc1	12.1 µM (active)
COC(=O)C1=C(C)NC(C)=C(C(=O)OC(C)(C)CN(C)CCC(c2ccccc2)c2ccccc2)C1c1cccc([N+](=O)[O-])c1 (configuration not stated)	21.5 µM (active)
O=c1[nH]c(=O)n([C@H]2C[C@H](O)[C@@H](CO)O2)cc1C(F)(F)F	0.242 µM (active)
O[C@@H](COc1cccc2ncccc12)CN1CCN(C2c3ccccc3[C@@H]3[C@H](c4ccccc42)C3(F)F)CC1 (some centres not stated)	0.171 µM (active)
Clc1ccc(C(OCCN2CCCCC2)c2ccccc2)cc1 (configuration not stated)	inactive
CCCCCC(=O)O[C@]1(C(C)=O)CC[C@H]2[C@@H]3CCC4=CC(=O)CC[C@]4(C)[C@H]3CC[C@@]21C	24.1 µM (active)
Oc1ccc(Cl)cc1Cc1cc(Cl)ccc1O	3.83 µM (active)
CN1CCC(=C2c3ccccc3CCc3sccc32)CC1	12.1 µM (active)
CCOC(=O)C1=C(C)NC(C)=C(C(=O)OCC)C1c1ccccc1/C=C/C(=O)OC(C)(C)C	1.21 µM (active)
Clc1ccccc1C(c1ccccc1)(c1ccccc1)n1ccnc1	19.2 µM (active)
O=C(NCC1CN(c2ccc(N3CCOCC3=O)cc2)C(=O)O1)c1ccc(Cl)s1 (configuration not stated)	1.71 µM (active)
CCN(CC)CCOc1ccc(/C(=C(\Cl)c2ccccc2)c2ccccc2)cc1	8.57 µM (active)

SMILES	Potency
O=C(Nc1ccccc1)OCC(CN1CCCCC1)OC(=O)Nc1ccccc1 (configuration not stated)	inactive
c1ccc2c(c1)Sc1ccccc1N2CC1CN2CCC1CC2 (configuration not stated)	0.383 µM (active)
COC(=O)[C@H]1[C@H]2C[C@@H]3c4[nH]c5cc(OC)ccc5c4CCN3C[C@H]2C[C@@H](OC(=O)/C=C/c2ccc(O)c(OC)c2)[C@@H]1OC	19.2 µM (active)
CC(C(O)c1ccccc1)N(C)CCOC(c1ccccc1)c1ccccc1 (configuration not stated)	21.5 µM (active)
CN(C(=O)c1c(O)c2ccccc2n(C)c1=O)c1ccccc1	inactive
CCCOc1ccc2nc(NC(=O)OC)[nH]c2c1	0.607 µM (active)
O=C1NC2CCCCN2C12CCN(CCCN1c3ccccc3CCc3ccc(Cl)cc31)CC2 (configuration not stated)	21.5 µM (active)
CCCCCCOC(=O)NC(=N)c1ccc(NCc2nc3cc(C(=O)N(CCC(=O)OCC)c4ccccn4)ccc3n2C)cc1	4.82 µM (active)
CN(C)CCOC(c1ccccc1)c1ccc(Br)cc1 (configuration not stated)	2.71 µM (active)
COC(=O)Nc1nc2ccc(S(=O)c3ccccc3)cc2[nH]1 (configuration not stated)	24.1 µM (active)
CCC(=O)C(CCN(C)C)(c1ccccc1)c1ccccc1	3.41 µM (active)
CC1=CC(=O)c2ccccc2C1=O	6.81 µM (active)
C=CC[C@]1(O)CC[C@H]2[C@@H]3CCC4=CC(=O)CCC4=C3C=C[C@@]21C	17.1 µM (active)
Oc1c(Cl)cc(Cl)cc1Sc1cc(Cl)cc(Cl)c1O	4.82 µM (active)
CC(=O)c1ccc2c(c1)N(CCCN1CCC(CCO)CC1)c1ccccc1S2	7.08 µM (active)
COCCOC(=O)C1=C(C)NC(C)=C(C(=O)OC/C=C/c2ccccc2)C1c1cccc([N+](=O)[O-])c1 (configuration not stated)	21.5 µM (active)

— PubChem BioAssay (NCATS)
